Data taken from PubChem BioAssay AID1159580 (chemical genetic matrix, 2015).
Hit rate of the full screen: of about 5,500 compounds, about 2,000 (36%) were called active. Another 18% or so got no clear call; they are omitted. Cut-off read from the data, not from the text of the source: active = normalized growth mostly below about 0.91 (no sharp cut-off); inconclusive = no clear call, values can overlap the other calls; inactive = mostly above about 0.92. Some of the results follow.

Assay: chemical genetic growth profiling, strain panel (AID 1159580);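 note: tested at 20 µM; growth read once vehicle control cultures reached saturation at 30 °C; 1 = growth at the plate median or of vehicle wells; lower values mean less growth of the strain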
Conditions: S. cerevisiae deletion strains, growth OD
[1] = locus YDL101C, strain DUN1, active compounds read low
[2] = locus YHR030C, strain SLT2, active compounds read low

Measured: normalized growth

C=CCC1C(=O)N(S(=O)(=O)c2ccc(Cl)cc2)N=C1CCC (stereo unspecified)
inactive: locus YAR019C, strain CDC15, active compounds read low 0.992 | locus YBL105C, strain PKC1, active compounds read low 0.994 | locus YBR135W, strain CKS1, active compounds read low 0.998 | locus YBR136W, strain MEC1, active compounds read low 0.987 | locus YBR160W, strain CDC28, active compounds read low 0.997 | locus YDL017W, strain CDC7, active compounds read low 0.996 | locus YDL028C, strain MPS1, active compounds read low 0.995 | [1] 0.991 | locus YDL108W, strain KIN28, active compounds read low 0.989 | locus YDL132W, strain cdc53, active compounds read low 0.994 | locus YDL214C, strain PRR2, active compounds read low 0.951 | locus YDR052C, strain DBF4, active compounds read low 0.999 | locus YDR054C, strain cdc34, active compounds read low 0.996 | locus YDR226W, strain ADK1, active compounds read low 0.996 | locus YDR477W, strain SNF1, active compounds read low 0.981 | locus YER123W, strain YCK3, active compounds read low 0.961 | locus YER133W, strain GLC7, active compounds read low 0.986 | locus YFL009W, strain cdc4, active compounds read low 0.993 | locus YFL029C, strain CAK1, active compounds read low 0.984 | locus YFR003C, strain YPI1, active compounds read low 0.996 | locus YFR019W, strain FAB1, active compounds read low 0.977 | locus YFR028C, strain CDC14, active compounds read low 0.991 | locus YGR040W, strain KSS1, active compounds read low 0.97 | locus YGR052W, strain FMP48, active compounds read low 1.06 | locus YGR092W, strain DBF2, active compounds read low 0.997 | [2] 1.05 | locus YHR079C, strain IRE1, active compounds read low 0.97 | locus YHR082C, strain KSP1, active compounds read low 1.01 | locus YHR205W, strain SCH9, active compounds read low 0.972 | locus YIL147C, strain SLN1, active compounds read low 0.992 | locus YJL095W, strain BCK1, active compounds read low 0.993 | locus YJL128C, strain PBS2, active compounds read low 0.943 | locus YJL157C, strain FAR1, active compounds read low 0.983 | locus YJR016C, strain ILV3, active compounds read low 0.994 | locus YJR066W, strain TOR1 (second series), active compounds read low 0.978 | locus YJR066W, strain TOR1, active compounds read low 0.986 | locus YKL048C, strain ELM1, active compounds read low 0.962 | locus YKL067W, strain YNK1, active compounds read low 0.964 | locus YKL101W, strain HSL1, active compounds read low 0.942 | locus YKL193C, strain SDS22, active compounds read low 0.995 | locus YKL203C, strain TOR2, active compounds read low 1.04 | locus YLR113W, strain HOG1, active compounds read low 0.887 | locus YLR133W, strain CKI1, active compounds read low 0.965 | locus YLR403W, strain SFP1, active compounds read low 1 | locus YML070W, strain DAK1, active compounds read low 0.963 | locus YMR001C, strain CDC5, active compounds read low 0.991 | locus YMR205C, strain PFK2 (second series), active compounds read low 0.966 | locus YMR277W, strain FCP1, active compounds read low 0.999 | locus YNL006W, strain LST8, active compounds read low 0.999 | locus YNL020C, strain ARK1, active compounds read low 0.962 | locus YNL161W, strain CBK1, active compounds read low 0.994 | locus YNL183C, strain NPR1, active compounds read low 0.98 | locus YNL207W, strain RIO2, active compounds read low 0.995 | locus YNL222W, strain SSU72, active compounds read low 0.994 | locus YNL307C, strain MCK1 (second series), active compounds read low 0.989 | locus YOL078W, strain AVO1, active compounds read low 0.995 | locus YOL136C, strain PFK27, active compounds read low 0.968 | locus YOR061W, strain CKA2, active compounds read low 0.97 | locus YOR119C, strain RIO1, active compounds read low 1.01 | locus YOR231W, strain MKK1, active compounds read low 0.968 | locus YOR329C, strain SCD5, active compounds read low 0.996 | locus YPL031C, strain PHO85, active compounds read low 0.953 | locus YPL153C, strain RAD53, active compounds read low 0.977 | locus YPL204W, strain HRR25, active compounds read low 0.998 | locus YPL209C, strain IPL1, active compounds read low 0.994 | locus YPL256C, strain CLN2, active compounds read low 0.916 | locus YPR025C, strain CCL1, active compounds read low 0.994 | locus YPR106W, strain ISR1, active compounds read low 0.988 | locus YPR111W, strain DBF20, active compounds read low 0.978 | strain NNK1, active compounds read low 0.982 | strain TSCII, active compounds read low 0.989

NC(=O)C1=C(O)C(=O)N(C2CCCCC2)C1
inactive: locus YAL013W, strain DEP1, active compounds read low 0.992 | locus YBR229C, strain ROT2, active compounds read low 1.01 | [1] 1.02 | locus YDR150W, strain NUM1, active compounds read low 1.03 | locus YEL061C, strain CIN8, active compounds read low 0.995 | locus YGR078C, strain PAC10, active compounds read low 1 | [2] 1.05 | locus YHR087W, strain rtc3, active compounds read low 0.99 | locus YJR043C, strain POL32, active compounds read low 1.02 | locus YJR075W, strain HOC1, active compounds read low 1.01 | locus YKL190W, strain CNB1, active compounds read low 1.01 | locus YLR039C, strain RIC1, active compounds read low 1.02 | locus YLR058C, strain SHM2 (second series), active compounds read low 1.01 | locus YLR085C, strain ARP6, active compounds read low 1.03 | locus YLR262C, strain YPT6, active compounds read low 1 | locus YML094W, strain GIM5, active compounds read low 1 | locus YMR219W, strain ESC1, active compounds read low 1.01 | locus YMR263W, strain SAP30, active compounds read low 1 | locus YNL153C, strain GIM3, active compounds read low 1.01 | locus YNL298W, strain CLA4 (second series), active compounds read low 1.02 | locus YNL322C, strain KRE1, active compounds read low 0.998 | locus YNR030W, strain Alg12, active compounds read low 1.03 | locus YPL055C, strain LGE1, active compounds read low 0.999 | locus YPL241C, strain CIN2, active compounds read low 0.974 | locus YPR135W, strain CTF4, active compounds read low 1.06
